# Tested on: S. cerevisiae NKY1551 his4x/his4B, sporulating;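 active = HIS4 sensitivity z-score above 5 vs DMSO controls; inactive = score 5 or below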
# Assay: HIS4 meiotic recombination assay sensitivity score (z-score vs DMSO controls); higher = stronger inhibition of sporulation/recombination, active = hit call of the paper
row,SMILES,HIS4 meiotic recombination assay sensitivity score
1,"CN1CCN(CCCN2c3ccccc3Sc3ccc(Cl)cc32)CC1 [Prochlorperazine] (stock concentration (mM, diluted 1:100): 10.4)",-2.14 (inactive)
2,"C[C@H]1COc2c(N3CCN(C)CC3)c(F)cc3c(=O)c(C(=O)O)cn1c23 [Levofloxacin] (stock concentration (mM, diluted 1:100): 10)",0.16 (inactive)
3,"CN(C)[C@@H]1C(O)=C(C(=O)NCN2CCCC2)C(=O)[C@@]2(O)C(O)=C3C(=O)c4c(O)cccc4[C@@](C)(O)[C@H]3C[C@@H]12 [Rolitetracycline] (stock concentration (mM, diluted 1:100): 10)",3.05 (inactive)
4,"Cc1c2oc3c(C)ccc(C(=O)N[C@@H]4C(=O)N[C@H](C(C)C)C(=O)N5CCC[C@H]5C(=O)N(C)CC(=O)N(C)[C@@H](C(C)C)C(=O)O[C@@H]4C)c3nc-2c(C(=O)N[C@@H]2C(=O)N[C@H](C(C)C)C(=O)N3CCC[C@H]3C(=O)N(C)CC(=O)N(C)[C@@H](C(C)C)C(=O)O[C@@H]2C)c(N)c1=O [Dactinomycin] (stock concentration (mM, diluted 1:100): 10)",0.61 (inactive)
5,"COc1ccc(-c2oc3c(CC=C(C)C)c(O[C@@H]4O[C@H](CO)[C@@H](O)[C@H](O)[C@H]4O)cc(O)c3c(=O)c2O[C@@H]2O[C@@H](C)[C@H](O)[C@@H](O)[C@H]2O)cc1 [Icariin] (stock concentration (mM, diluted 1:100): 10)",0.32 (inactive)
